Source: PubChem BioAssay (NCI)
This is part of a sample that, as a whole, favours compounds with a hit. Of some 83,000 tested, about 20% had one in any assay.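 Activity criterion: percent growth below 10, measured after cells in 96-well plates were exposed to a single compound concentration for 48 hours.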 Calls of active or inactive are those of the source.

How the values were obtained:
Experiment in all cases: NCI-60 one-dose screen, 48 h (100 = growth as untreated, 0 = no growth, -100 = all killed)
Conditions in all cases: 10 µM unless noted
T-47D breast = test system: T-47D breast
BT-549 breast = test system: BT-549 breast
MDA-MB-435 melanoma = test system: MDA-MB-435 melanoma
SW-620 colon = test system: SW-620 colon
MCF7 breast = test system: MCF7 breast
HCT-116 colon = test system: HCT-116 colon
HCC-2998 colon = test system: HCC-2998 colon
KM12 colon = test system: KM12 colon

Measured: growth

O=C1N/C(=N/N=C(c2ccccc2)c2ccccc2)S/C1=C\c1ccc(Br)cc1
inactive: T-47D breast 84.7% | BT-549 breast 97% | MDA-MB-435 melanoma 103% | SW-620 colon 90.7% | MCF7 breast 99.6% | HCT-116 colon 81.8% | HCC-2998 colon 99.5% | KM12 colon 92.9%

Cc1ccc(-c2nnc(SCc3nc(N)nc(Nc4ccccc4F)n3)n2-c2ccccc2)cc1
inactive: T-47D breast 85% | BT-549 breast 97.9% | MDA-MB-435 melanoma 99.6% | SW-620 colon 93.6% | MCF7 breast 94.9% | HCT-116 colon 98.4% | HCC-2998 colon 126% | KM12 colon 101%

COc1ccc(-c2csc(NC(=O)CSc3nc(C)cc(=O)[nH]3)n2)cc1
inactive: T-47D breast 89.2% | BT-549 breast 86.1% | MDA-MB-435 melanoma 108% | SW-620 colon 101% | MCF7 breast 92.8% | HCT-116 colon 102% | HCC-2998 colon 117% | KM12 colon 100%

COc1ccc(C2=NN(C=O)C(c3ccc(Oc4nc5c(c(=O)n(C)c(=O)n5C)n4C)c(OC)c3)C2)cc1 (stereo not given)
inactive: T-47D breast 75.5% | BT-549 breast 96.9% | MDA-MB-435 melanoma 61.2% | SW-620 colon 104% | MCF7 breast 77.1% | HCT-116 colon 83% | HCC-2998 colon 82.3% | KM12 colon 87.5%

CCCN1C(=O)N(CCC)C2C1NC(=S)N2/N=C/C=C/c1ccccc1OC (stereo not given)
inactive: T-47D breast 40.3% | BT-549 breast 56% | SW-620 colon 22% | MCF7 breast 17.4% | HCT-116 colon 18.3% | HCC-2998 colon 20.3% | KM12 colon 21.1%
active: MDA-MB-435 melanoma -56.1%

CN1CCN(c2ccc(Nc3ncc4[nH]c(=O)n(Cc5ccccc5N)c4n3)cc2)CC1
inactive: T-47D breast 75.3% | BT-549 breast 97.8% | MDA-MB-435 melanoma 104% | SW-620 colon 95.3% | MCF7 breast 87.8% | HCT-116 colon 91.5% | HCC-2998 colon 96.4% | KM12 colon 101%

Cc1c2cnccc2c(C)c2c1c1cc(C(=O)O)ccc1n2C
active: T-47D breast -10.2% | BT-549 breast -1.22% | MDA-MB-435 melanoma 5.58% | SW-620 colon 7.21% | MCF7 breast 1.28% | HCT-116 colon 2.6% | HCC-2998 colon 4.89% | KM12 colon 5.47%

C#CC#CC#CC#CC#CC#CC#CC#CC[C@@H]1OC[C@H](COC(=O)O[C@@H](C(=O)O[C@H]2C[C@@]3(O)[C@@H](OC(=O)c4ccccc4)[C@@H]4[C@]5(OC(C)=O)CO[C@@H]5C[C@H](O)[C@@]4(C)C(=O)[C@H](OC(C)=O)C(=C2C)C3(C)C)[C@@H](NC(=O)c2ccccc2)c2ccccc2)O1
active: MDA-MB-435 melanoma -63.1% | KM12 colon 9.33%
inactive: T-47D breast 39.1% | BT-549 breast 34.6% | SW-620 colon 28.5% | MCF7 breast 18% | HCT-116 colon 12.5% | HCC-2998 colon 19.7%

Cc1ccc(Nc2cc(N)nc(N)n2)cc1
inactive: T-47D breast 98.9% | BT-549 breast 113% | MDA-MB-435 melanoma 106% | SW-620 colon 102% | MCF7 breast 86.5% | HCT-116 colon 104% | HCC-2998 colon 96% | KM12 colon 95.5%

CCOC(=O)c1c(N)sc2cc(O)ccc12
inactive: T-47D breast 85.7% | BT-549 breast 93.3% | MDA-MB-435 melanoma 107% | SW-620 colon 117% | MCF7 breast 104% | HCT-116 colon 98.5% | HCC-2998 colon 111% | KM12 colon 89.1%

Cc1ccc2c(n1)C[C@H](C(C)(C)O)CC[C@H]2C
inactive: T-47D breast 96.5% | BT-549 breast 112% | MDA-MB-435 melanoma 102% | SW-620 colon 104% | MCF7 breast 94.6% | HCT-116 colon 97.4% | HCC-2998 colon 102% | KM12 colon 109%

O=C(Nc1ccccc1C(F)(F)F)C1=NCCCCN1
inactive: T-47D breast 101% | BT-549 breast 105% | MDA-MB-435 melanoma 100% | SW-620 colon 92.9% | MCF7 breast 99.7% | HCT-116 colon 99.5% | HCC-2998 colon 102% | KM12 colon 102%

Cc1nc2ccccc2c(/C=C/c2ccc(Br)cc2)c1C(=O)/C=C/c1ccccc1
active: MDA-MB-435 melanoma -47.3% | SW-620 colon 2.35% | HCT-116 colon -49.1% | HCC-2998 colon -41.4% | KM12 colon 7.65%
inactive: T-47D breast 10.1% | BT-549 breast 21.7% | MCF7 breast 14%

COc1cc(CNC(=O)CCCC/C=C/C(C)C)ccc1OCc1cn(-c2cccc([N+](=O)[O-])c2)nn1
inactive: T-47D breast 72.3% | BT-549 breast 96.3% | MDA-MB-435 melanoma 101% | SW-620 colon 97.4% | MCF7 breast 74.1% | HCT-116 colon 42% | HCC-2998 colon 101% | KM12 colon 91.2%

O=C(/C=C\c1ccc(O)c(O)c1)c1ccccc1O
active: BT-549 breast 5.5%
inactive: T-47D breast 67% | MDA-MB-435 melanoma 67.9% | SW-620 colon 67.7% | MCF7 breast 48% | HCT-116 colon 83.7% | HCC-2998 colon 60.7% | KM12 colon 60.7%

CNc1nc2ncc(-c3c(C)noc3C)cc2n1Cc1ccccc1
inactive: T-47D breast 54.1% | BT-549 breast 60.2% | MDA-MB-435 melanoma 45.7% | SW-620 colon 71.8% | MCF7 breast 18.6% | HCT-116 colon 26% | HCC-2998 colon 63.4% | KM12 colon 62.1%

O=C(NC1CCCCCC1)c1ccc2c(=O)n3c(nc2c1)CCCCC3
inactive: T-47D breast 100% | BT-549 breast 100% | MDA-MB-435 melanoma 112% | SW-620 colon 101% | MCF7 breast 100% | HCT-116 colon 104% | HCC-2998 colon 121% | KM12 colon 115%

CCC(C)C(N)C(=O)NC(CC(C)C)C(=O)N1CCCC1C(=O)NC(Cc1c[nH]c2ccccc12)C(=O)NC(CCCCN)C(=O)NC(Cc1c[nH]c2ccccc12)C(=O)N1CCCC1C(=O)NC(Cc1c[nH]c2ccccc12)C(=O)NC(Cc1c[nH]c2ccccc12)C(=O)N1CCCC1C(=O)NC(Cc1c[nH]c2ccccc12)C(=O)NC(CCCNC(=N)N)C(=O)NC(CCCNC(=N)N)C(N)=O (stereo not given)
inactive: T-47D breast 108% | BT-549 breast 109% | MDA-MB-435 melanoma 95.9% | SW-620 colon 108% | MCF7 breast 121% | HCT-116 colon 95.3% | HCC-2998 colon 101% | KM12 colon 63.7%

O=C1Nc2ccccc2/C1=C/c1cccn1CCCCCCn1c2ccccc2c(=O)c2ccccc21
active: T-47D breast -3% | MCF7 breast 1.03%
inactive: BT-549 breast 63.5% | MDA-MB-435 melanoma 96.7% | SW-620 colon 102% | HCT-116 colon 70.4% | HCC-2998 colon 42.8% | KM12 colon 12.8%

CN1/C(=C/C=C/c2n(Cc3ccc4ccccc4c3)c(Cl)c(Cl)[n+]2Cc2ccc3ccccc3c2)Oc2ccccc21
active: T-47D breast -50.2% | BT-549 breast -84.8% | MDA-MB-435 melanoma -81.8% | SW-620 colon -79.9% | MCF7 breast -72.8% | HCT-116 colon -82.2% | HCC-2998 colon -87.6% | KM12 colon -80.9%

COc1cc(OC)cc(C(=O)Nc2cnc(Nc3ccc(N4CCOCC4)nc3)nc2Oc2ccc(C(F)(F)F)cc2)c1
inactive: T-47D breast 69.9% | BT-549 breast 77.5% | MDA-MB-435 melanoma 74.9% | SW-620 colon 71.2% | MCF7 breast 59.1% | HCT-116 colon 16.1% | HCC-2998 colon 99.9% | KM12 colon 88%

CC/C(=C(/c1ccc(Cl)cc1)c1ccc(OCCN2CCCCCC2)cc1)c1ccccc1
inactive: T-47D breast 68.5% | BT-549 breast 114% | MDA-MB-435 melanoma 90.5% | SW-620 colon 44.7% | MCF7 breast 76.3% | HCT-116 colon 62.7% | HCC-2998 colon 97.8% | KM12 colon 55%

Nc1ccc(Cl)c2c(=O)c3ccccc3[nH]c12
inactive: T-47D breast 82.6% | BT-549 breast 75.4% | MDA-MB-435 melanoma 86.3% | SW-620 colon 86% | MCF7 breast 65% | HCT-116 colon 84.9% | HCC-2998 colon 88.6% | KM12 colon 89.7%

O=c1[nH]c(CN2CCN(c3ccccc3)CC2)nc2c(Br)cc(Br)cc12
inactive: T-47D breast 103% | BT-549 breast 123% | MDA-MB-435 melanoma 108% | SW-620 colon 102% | MCF7 breast 110% | HCT-116 colon 107% | HCC-2998 colon 101% | KM12 colon 105%

Cc1ccc(C(F)(F)F)cc1N1CCN(C(=O)[C@H]2C[C@H]2c2ccc(C(F)(F)F)nc2)CC1
inactive: T-47D breast 68.4% | BT-549 breast 88.2% | MDA-MB-435 melanoma 103% | SW-620 colon 105% | MCF7 breast 91.2% | HCT-116 colon 93.4% | HCC-2998 colon 101% | KM12 colon 91.8%

O=C(Cn1cc(CSc2nc3ccccc3o2)nn1)Nc1ccc([N+](=O)[O-])cc1
inactive: T-47D breast 87.9% | BT-549 breast 96.7% | MDA-MB-435 melanoma 99.1% | SW-620 colon 102% | MCF7 breast 96.8% | HCT-116 colon 97.6% | HCC-2998 colon 110% | KM12 colon 94.8%

CC(C)(C)c1ccc(C(=O)Nc2sc3c(c2C#N)CCC(=O)C3)cc1
active: T-47D breast -31.8% | BT-549 breast -11.7% | MDA-MB-435 melanoma 6.81% | SW-620 colon -51% | MCF7 breast 8.36% | HCT-116 colon 2.24%
inactive: HCC-2998 colon 48.1% | KM12 colon 12%

Oc1cccc2c1NCCC2
active: HCT-116 colon 8.94%
inactive: T-47D breast 22.1% | BT-549 breast 39.1% | MDA-MB-435 melanoma 15.4% | SW-620 colon 19.9% | MCF7 breast 13.1% | HCC-2998 colon 32.8% | KM12 colon 20.7%

CCN1C(=O)N(CC)C2C1NN=c1s/c(=C3\C(=O)N(C)c4ccccc43)c(=O)n12 (stereo not given)
active: MDA-MB-435 melanoma -34.4% | HCT-116 colon 8.97%
inactive: T-47D breast 18.5% | BT-549 breast 55.8% | SW-620 colon 28.3% | MCF7 breast 24.9% | HCC-2998 colon 22.1% | KM12 colon 20.9%

c1ccc(-c2cn3nc(-c4c[nH]c5ccccc45)sc3n2)cc1
inactive: T-47D breast 62.6% | BT-549 breast 91.3% | MDA-MB-435 melanoma 26.5% | SW-620 colon 73.5% | MCF7 breast 59.1% | HCT-116 colon 84.2% | HCC-2998 colon 89.6% | KM12 colon 58.3%
